Screens deposited in PubChem BioAssay by several laboratories.
Rows were chosen to be rich in hits. Some 2.7% of all compounds tested hit in one or more screens of this group.
CendR NRP1 mod = alters CendR peptide binding to human NRP-1; FAM-RPARPAR peptide binding to NRP-1, fluorescence polarization; inhibition, % at 25 µM; hit rate 0.85% among 360,000; AID 602438;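 active = inhibition or corrected inhibition above about 18%, plus a signal ratio from 0.5 to 1.5, limit read from the data, passing the limit was not always enough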
Target sequence (O14786 whole entry, looked up): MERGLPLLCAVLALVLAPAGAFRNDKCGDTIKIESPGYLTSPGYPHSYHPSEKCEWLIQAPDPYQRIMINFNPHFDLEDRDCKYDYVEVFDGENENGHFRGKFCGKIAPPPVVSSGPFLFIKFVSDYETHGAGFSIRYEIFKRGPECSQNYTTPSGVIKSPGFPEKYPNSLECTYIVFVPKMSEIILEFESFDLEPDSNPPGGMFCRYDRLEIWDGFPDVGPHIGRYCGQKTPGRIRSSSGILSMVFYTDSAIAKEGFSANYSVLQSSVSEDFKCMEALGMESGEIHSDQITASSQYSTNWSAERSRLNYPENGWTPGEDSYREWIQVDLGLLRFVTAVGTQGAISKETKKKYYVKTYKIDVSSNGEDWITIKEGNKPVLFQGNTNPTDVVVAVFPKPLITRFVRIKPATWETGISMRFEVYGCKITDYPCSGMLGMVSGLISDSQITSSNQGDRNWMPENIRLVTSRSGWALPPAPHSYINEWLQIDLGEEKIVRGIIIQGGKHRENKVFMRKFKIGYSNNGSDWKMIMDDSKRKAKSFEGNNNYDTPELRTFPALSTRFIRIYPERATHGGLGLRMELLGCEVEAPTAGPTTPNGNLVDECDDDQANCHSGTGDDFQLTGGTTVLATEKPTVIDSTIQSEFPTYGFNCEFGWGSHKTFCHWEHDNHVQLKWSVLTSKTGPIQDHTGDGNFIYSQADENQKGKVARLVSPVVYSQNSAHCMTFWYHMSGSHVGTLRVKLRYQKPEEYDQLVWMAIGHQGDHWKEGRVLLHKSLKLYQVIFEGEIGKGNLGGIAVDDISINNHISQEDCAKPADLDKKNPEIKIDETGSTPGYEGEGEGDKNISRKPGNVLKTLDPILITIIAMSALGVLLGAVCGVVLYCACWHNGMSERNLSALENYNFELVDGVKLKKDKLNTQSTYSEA
MPTP inh = inhibitors of mitochondrial permeability transition pore | isolated mouse mitochondria, Ca2+ swelling absorbance, 30 min | inhibition, % at 10 µM | hit rate 1.4% among 360,000 | AID 602449;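 active = inhibition of 50% or more, scaled per plate between neutral and stimulator controls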
CFTR F508del cor = CFTR F508del correction in bronchial cells | CFBE cells, YFP halide quenching; stimulated with forskolin plus potentiator P3; % fluorescence drop versus neutral controls | activity (quench increase), % at 7.58 µM | hit rate 0.36% among 350,000 | AID 720511;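 active = mean added fluorescence quench of at least 8% versus neutral control, with both replicates also reaching 8%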;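 also: cells transiently co-express mutant CFTR-F508del with the halide-sensitive YFP; corrector assay measuring rescue of mutant channel to the surface after 24 h compound exposure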
SKN-1 block = inhibitors of C. elegans SKN-1; inhibition, % at 21.8 µM; AID 624304; C. elegans VP596 Pgst-4::GFP/RFP ratio, acrylamide-induced, 24 h; hit rate 0.49% among 360,000;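 active = interference check ratio from 0.5 to 1.5 plus GFP to RFP signal ratio inhibition reaching or exceeding a fixed threshold, cut at about 30% in these data, passing the limit was not always enough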
ATG4B inh = inhibitors of human ATG4B cysteine protease. ATG4B cleavage of LC3-PLA2, NBD-HPC fluorescence, 1 h. inhibition, % at 8.33 µM. hit rate 0.51% among 340,000. AID 504462; in the data active = inhibition above about 40%
Rh123 counter = Rhodamine 123 counter-screen of mitochondrial pore hits; shares compounds with MPTP inh; isolated mitochondria, membrane potential, Rhodamine 123 fluorescence; inhibition, % at 10 µM; hit rate 78% among 5,000; in the data active = inhibition above about 22%
MPTP swell DR = MPTP inhibition, dose response swelling confirmation; shares compounds with MPTP inh; isolated mitochondria swelling, absorbance; IC50, µM; hit rate 58% among 780; AID 651561; in the data active = IC50 below about 20 µM
MPTP counter DR = active in counter-screen for permeability transition pore inhibitors; shares compounds with MPTP inh; isolated mitochondria counterscreen, fluorescence read-out; IC50, µM; hit rate 49% among 780; AID 651564; in the data active = IC50 below about 80 µM
Large screens that a line does not name were inactive (follow-up assays come after a bar, where shown).

CCN1C(=O)/C(=C2\SC(=S)N(NC(=O)c3ccccc3O)C2=O)c2ccccc21	MPTP inh 87 | Rh123 counter 32
CN(C)CCCNC(=O)C[C@@H]1CC[C@@H]2[C@@H](COc3ccc(NS(C)(=O)=O)cc3C(=O)N2C)O1	none (no result: CendR NRP1 mod, MPTP inh, SKN-1 block, ATG4B inh)
C/C=C/c1ccc2c(c1)O[C@@H](CN(C)C(=O)COC)[C@@H](C)CN([C@@H](C)CO)S2(=O)=O	none (no result: CendR NRP1 mod, MPTP inh, SKN-1 block, ATG4B inh)
COC(=O)C1=C(CS(=O)(=O)c2ccc(OC)c(OC)c2)NC(=O)NC1c1ccc(O)c(OC)c1 (stereo not given)	none
CCOC(=O)/C(=C/C=C1\Sc2ccccc2N1CC)C(C)=O	none (no result: CFTR F508del cor)
CCOc1ccc(/C=C2/SC(=S)N(C(C(=O)O)c3ccccc3)C2=O)cc1OCC (stereo not given)	none (no result: CFTR F508del cor)
COc1cccc(NC(=O)Nc2cc(Cl)ccc2C)c1	MPTP inh 92 | Rh123 counter 82
CCC(=O)N(C)C[C@H]1[C@H](c2ccccc2)[C@@H](CO)N1C(=O)Cc1ccncc1	none (no result: CendR NRP1 mod, MPTP inh, SKN-1 block, ATG4B inh)
Cc1ccc(C(=O)N/N=C/c2cccc(OC(=O)/C=C/c3ccco3)c2)cn1	none
O=[N+]([O-])c1cc(Cl)cc(/C=N/Nc2nc3ccccc3s2)c1O	MPTP inh 78 | Rh123 counter 78
Cc1ccccc1OCCNC(=O)CSc1ccc(C(F)(F)F)cc1[N+](=O)[O-]	MPTP inh 93.1 (no result: CFTR F508del cor) | Rh123 counter 73.4
CC1(C(=O)NCc2cccs2)Cc2c(-c3ccccc3)ccnc2O1 (stereo not given)	none (no result: ATG4B inh)
O=C(CN1C(=O)NC(Cc2ccccc2)C1=O)Nc1ccc(F)cc1 (stereo not given)	none (no result: CFTR F508del cor)
CCCNC(=O)N1[C@@H]2CNC[C@H]1C2c1ccc(-c2cccc(C#N)c2)cc1 (stereo not given in full)	none (no result: CendR NRP1 mod, MPTP inh, SKN-1 block, ATG4B inh)
Cc1ccc(C(C#N)c2ccc3c(C(F)(F)F)cc(C(F)(F)F)nc3n2)cc1 (stereo not given)	MPTP inh 113, SKN-1 block 44 (no result: CFTR F508del cor) | Rh123 counter 68
COc1ccc(C(=O)O/N=C(\N)c2ccc(OC)c(OC)c2)c(OC)c1	none (no result: CFTR F508del cor)
O=C(Nc1cccc(Cl)c1)Nc1ccnc(-c2cccnc2)n1	MPTP inh 77 | Rh123 counter 87
S=C(NCCc1ccccc1)Nc1cccc2cnccc12	MPTP inh 85.8 | Rh123 counter 85.1
CCCCSCCCNC(=O)Nc1ccc(CC)cc1	MPTP inh 86 | Rh123 counter 83
COC(=O)C(NC(=O)c1ccccc1C)(Nc1ncc(S(=O)(=O)c2ccc([N+](=O)[O-])cc2)s1)C(F)(F)F (stereo not given)	none (no result: CFTR F508del cor)
COC(=O)/C=C1\SC(=Nc2ccc(OC)cc2)NC1=O	none
CCc1nn2cc(C(=O)c3cc(Cl)ccc3O)cnc2c1-c1ccc(F)cc1	MPTP inh 100.2 | Rh123 counter 93.0
CCOc1ccc(NS(=O)(=O)c2cc(NC(=O)c3ccc(C)cc3)ccc2Cl)cc1	MPTP inh 90 (no result: CFTR F508del cor) | Rh123 counter 56
O=C(Nc1cccc(Cl)c1)Nc1nccs1	MPTP inh 72 (no result: CFTR F508del cor) | Rh123 counter 92
O=C(Nc1cccc(Cl)c1)Nc1cccc(Cl)c1	MPTP inh 102 (no result: CFTR F508del cor) | Rh123 counter 88
Cc1ccc(S(=O)(=O)N(C)C[C@@H]2Oc3ccc(NS(C)(=O)=O)cc3CC(=O)N([C@@H](C)CO)C[C@H]2C)cc1	none (no result: CendR NRP1 mod, MPTP inh, SKN-1 block, ATG4B inh)
O=C(NCc1ccncc1)Nc1ccc(Cc2ccc(NC(=O)NCc3ccncc3)cc2)cc1	none (no result: ATG4B inh)
Cc1ccc(OCCC(=O)Nc2ccc(F)c(Cl)c2)cc1	MPTP inh 67 (no result: CFTR F508del cor) | Rh123 counter 64
CC(C)c1ccc(NC2CCCN(C(=O)c3ccnn3C)C2)cc1 (stereo not given)	none
COc1ccc(-[n+]2c(C)cc(/C=C3\Sc4ccccc4N3C)cc2C)cc1	MPTP inh 95 (no result: ATG4B inh) | Rh123 counter 97
O=C(Nc1ccc([N+](=O)[O-])cc1)/C(=C/c1cccc([N+](=O)[O-])c1)NC(=O)C1CCCCC1	MPTP inh 98 (no result: CFTR F508del cor) | Rh123 counter 75
COC(=O)CN1C(=S)N(c2ccc(OC)cc2)C(=O)/C1=C/c1ccc(OC)cc1	none (no result: CFTR F508del cor)
CCc1ccccc1NC(=O)Nc1cccc(F)c1	MPTP inh 76 | Rh123 counter 81
CCc1nc2c(OCc3ccc(C(F)(F)F)cc3)cccn2c1N(C)C(C)=O	none (no result: ATG4B inh)
C/C(=N\NC(=O)C1CC1(c1ccccc1)c1ccccc1)c1cccc([N+](=O)[O-])c1 (stereo not given)	none
COc1cccc(CNCC(O)COc2ccc(C(=O)c3ccccc3)cc2)c1 (stereo not given)	MPTP inh 84 | Rh123 counter inactive | MPTP swell DR inactive | MPTP counter DR 51
CC(O)CNCCCOc1ccc(Cl)cc1C(C)(C)C (stereo not given)	MPTP inh 74 | Rh123 counter inactive | MPTP swell DR 5 | MPTP counter DR inactive
Cc1ccc(C(=O)Nc2nc(=O)n(C(=O)CC(C)C)s2)cc1	MPTP inh 58.1 (no result: CFTR F508del cor) | Rh123 counter 78.0
CC(C)COC(=O)NCCOC(=O)Nc1cccc(Cl)c1	MPTP inh 102 (no result: CFTR F508del cor) | Rh123 counter 100
CSc1c(CC(=O)Nc2ccc(F)cc2)n(Cc2ccccc2)c2ccccc12	MPTP inh 81 (no result: CFTR F508del cor) | Rh123 counter 67
Cc1ccc(NC(=O)Nc2nnc(Cc3ccc([N+](=O)[O-])cc3)s2)cc1C	MPTP inh 86 (no result: CFTR F508del cor) | Rh123 counter 63
C[C@@H](NC(=O)C[C@@H]1C=C[C@H](NC(=O)C2CC2)[C@H](CO)O1)c1ccccc1	none (no result: CendR NRP1 mod, MPTP inh, SKN-1 block, ATG4B inh)
O=[N+]([O-])c1ccc(N=Nc2ccc(O)cc2O)cc1	MPTP inh 84 (no result: CFTR F508del cor) | Rh123 counter 80
C[C@H]1CN([C@@H](C)CO)S(=O)(=O)c2ccc(C#CC3CCCC3)cc2O[C@H]1CN(C)CC1CC1	none (no result: CendR NRP1 mod, MPTP inh, SKN-1 block, ATG4B inh)
O=C(CC1CC1)N1CC2(C1)[C@@H](c1ccccc1)[C@@H](CO)N2C(=O)c1cccnc1	none (no result: CendR NRP1 mod, MPTP inh, SKN-1 block, ATG4B inh)
COc1ccc(OC)c(C(=O)COC(=O)c2cc(C)oc2C)c1	MPTP inh 60.0 (no result: CFTR F508del cor) | Rh123 counter inactive | MPTP swell DR 10.2 | MPTP counter DR inactive
Oc1cccc2c(NC(=S)Nc3ccc(OC(F)F)cc3)cccc12	MPTP inh 62 | Rh123 counter 80
Cc1cn2c(N)c(C=C3C=C(Cl)C(=O)C(Cl)=C3)c(=O)nc2s1	MPTP inh 87 | Rh123 counter 83
c1ccc(CC2CCN(C3=Nc4cccc5cccc3c45)CC2)cc1	MPTP inh 51.1 (no result: CFTR F508del cor) | Rh123 counter 28.6
Cc1cc(=O)n2nc(N3CCCC(C(=O)N4CCc5ccccc54)C3)sc2n1 (stereo not given)	none (no result: CFTR F508del cor)
O=C(c1cc(COc2cccc(C(F)(F)F)c2)on1)N1CCC(Oc2cccnc2)CC1	MPTP inh 59.7 | Rh123 counter 82.8
Cc1ccc(C)c(-c2cc(C(=O)NNC(=S)NCC(C)C)c3ccccc3n2)c1	MPTP inh 86.6 | Rh123 counter 80.2
